High-throughput results from PubChem BioAssay.
A549 tox-1 – kills or reduces viability of A549 cells in Nrf2 counter-screen; Potency, µM (series often up to 46 µM), inactives show at the top dose activity change, negative = cytotoxicity, usual class: inhibitors; 390,000 compounds, 0.16% hits; A549 ARE-Fluc cells, CellTiter-Fluor viability, 18-24 h; further: potency means the concentration at half of the fitted maximal effect; on the % scale 0 is the no-effect control and ±100 the full control effect
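A549 ARE_Fluc cells in 5% FBS OPTI-MEM were exposed to compounds in concentration-response for 18-24 h at 37 deg C. Viability was read by CellTiter-Fluor fluorescence (Ex 405/Em 525) after 30 min, before the luciferase read.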
IL2 activator – IL-2 activation; IL-2 activation reporter assay, cell-based qHTS; stimulated with anti-CD3/CD4/CD28 beads; in transgenic mouse T cells; activation, % (series mostly up to about 46 µM); 360,000 compounds, 0.065% hits; AID 652025; in the data active means activation above about 50%; inconclusive means mostly about 30% to 49%; further: 0% is about no effect
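First, unstimulated transgenic mouse T cells were exposed to compound for 60 min. Next, anti-CD3/anti-CD4-coated beads with anti-CD28 were added. Finally, after 18 h at 37 degrees C, EGFP and DsRed were imaged.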
Nrf2 activator – Nrf2 pathway activation; AREc32 ARE-luciferase reporter (MCF7-derived line), luminescence, 24 h; Potency, µM (doses to about 46.1 µM), inactives show top-dose activation, usual class: activators; 410,000 compounds, 0.31% hits; further: potency means the concentration at half of the fitted maximal effect; % of control where 0% means no effect; nearly all actives have a fitted effect of over 65% in size
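Each well held 1000 AREc32 cells, which were incubated with compound for 24 hr at 37 deg C after overnight attachment, and ARE reporter activity was quantified by firefly luciferase luminescence.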
Nrf2 inh – inhibitors of Nrf2 signaling | 360,000 compounds, 2.1% hits | AID 504444 | Potency, µM (highest dose often 46 µM), inactives show at the highest dose activity change, negative = inhibition, most hits filed as inhibitors | A549 ARE-Fluc reporter, luciferase luminescence, 18-24 h; further: potency means the concentration at half of the fitted maximal effect; on the % scale 0 is the no-effect control and ±100 the full control effect; nearly all actives have a fitted effect of over 60% in size
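A549 ARE_Fluc cells (5000/well, 5% FBS OPTI-MEM) pre-incubated 2 h, then treated with compounds 18-24 h at 37C/5% CO2 in concentration-response. CellTiter-Fluor viability read first; BugLite luciferase luminescence after 15 min at room temperature gives Nrf2 activity.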
FLuc counter 3 – firefly luciferase inhibition, Nrf2 hit validation. shares compounds with Nrf2 inh. purified firefly luciferase, luminescence inhibition. Potency, µM (series often up to 57.5 µM), without a hit: at the highest dose activity change, negative = inhibition, actives largely listed as inhibitors. 1,400 compounds, 4% hits; further: potency means the concentration at half of the fitted maximal effect; on the % scale 0 is the no-effect control and ±100 the full control effect; nearly all actives have a fitted effect of over 65% in size
Target sequence (P08659 whole entry, looked up): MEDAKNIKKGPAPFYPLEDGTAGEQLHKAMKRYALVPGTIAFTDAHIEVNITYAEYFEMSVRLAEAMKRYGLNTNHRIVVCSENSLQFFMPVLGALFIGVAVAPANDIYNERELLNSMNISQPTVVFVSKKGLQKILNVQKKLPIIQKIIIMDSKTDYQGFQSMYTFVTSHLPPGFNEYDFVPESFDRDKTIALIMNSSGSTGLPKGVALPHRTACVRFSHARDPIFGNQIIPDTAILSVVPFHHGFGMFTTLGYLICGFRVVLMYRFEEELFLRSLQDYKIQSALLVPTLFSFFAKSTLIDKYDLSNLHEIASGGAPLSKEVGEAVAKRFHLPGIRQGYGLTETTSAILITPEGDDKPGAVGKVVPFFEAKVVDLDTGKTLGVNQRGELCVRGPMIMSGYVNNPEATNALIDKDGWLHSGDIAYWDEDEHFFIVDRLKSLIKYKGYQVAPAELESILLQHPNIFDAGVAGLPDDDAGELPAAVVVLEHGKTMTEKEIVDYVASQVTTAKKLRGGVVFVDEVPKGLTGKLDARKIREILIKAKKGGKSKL
A549 tox-2 – A549 cytotoxicity, Nrf2 inhibitor counterscreen | shares compounds with Nrf2 inh | Potency, µM (doses to about 46.1 µM), for inactives: at the highest dose activity change, negative = cytotoxicity, most hits filed as inhibitors | A549 ARE-Fluc cells, cytotoxicity counterscreen | 1,400 compounds, 2% hits | AID 720523;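 further: potency means the concentration at half of the fitted maximal effect; cells exposed to compounds for 18 to 24 hours; on the % scale 0 is the no-effect control and ±100 the full control effect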
Nrf2 ARE inh – reduces Nrf2 ARE reporter signal in A549 cells; shares compounds with Nrf2 inh; A549 ARE-firefly luciferase reporter, luminescence; Potency, µM (titrated, usually from 46.1 µM), without a hit: at the highest dose activity change, negative = inhibition, actives largely listed as inhibitors; AID 720524; 1,400 compounds, 74% hits; further: potency means the concentration at half of the fitted maximal effect; on the % scale 0 is the no-effect control and ±100 the full control effect; nearly all actives have a fitted effect of over 65% in size
The depositor's hits bear a star; ? = inconclusive; · = no result given; [ ] = another dose, or the depositor's remark. A selection: hits, their analogues and other compounds. The true share with any hit is near 2.3%. Unless noted, the call rests on the fitted dose curve; in most records, active means well fitted curve in the direction sought with a large enough effect; inconclusive means small, poorly fitted or top-dose-only effect, or another doubt; inactive means no such curve, though single readings can be large; an effect the other way counts as inactive or inconclusive.

SMILES	A549 tox-1	IL2 activator	Nrf2 activator	Nrf2 inh	FLuc counter 3	A549 tox-2	Nrf2 ARE inh
CC(C)(C)n1ncc2c(=O)n(Cc3ccc(-c4ccccc4C#N)cc3)cnc21	·	·	·	·	-11.3%	-8.6%	9.2µM*
Cc1cccc(C(=O)Nc2nc(-c3nnn(-c4cc(C)ccc4C)c3C)ns2)c1	-13.7%	·	0.2%	9.2µM*	-15.4%	-14.1%	7.31µM*
CC12CCC(=O)C=C1CCC1C2C(O)CC2(C)C1CCC2(O)C(=O)COC(=O)COCC(=O)O (stereo not given)	-6.2%	-0.8	1.9%	0.291µM*	2.3%	-12.3%	0.0731µM*
COc1cc(NC(=O)Cn2nc3c(cc2=O)CC(C)CC3)cc(OC)c1OC (stereo not given)	-0.3%	·	-0.4%	·	·	·	·
COC(C(=O)C(O)C(C)O)C1Cc2cc3cc(OC4CC(OC5CC(O)C(O)C(C)O5)C(O)C(C)O4)c(C)c(O)c3c(O)c2C(=O)C1OC1CC(OC2CC(OC3CC(O)C(OC)C(C)O3)C(O)C(C)O2)C(O)C(C)O1 (stereo not given)	?	0.1	-2.2%	0.116µM*	-3.8%	-20.8%	0.366µM*
Fc1ccc(Nc2nc3nonc3nc2Nc2cccc(C(F)(F)F)c2)cc1	8.2µM*	·	-4.5%	1.46µM*	-22.9%	5.8µM*	1.03µM*
O=S(=O)(c1ccc2ncsc2c1)N1CCN(c2nc(-c3cccs3)nc3ccccc23)CC1	-3.4%	·	·	?	·	·	·
Cc1ncc(CO)c2c1Oc1nc(-c3ccccc3)nc(SCC(=O)Nc3cccc(O)c3)c1C2	?	-0.3	-0.1%	1.84µM*	-2.2%	-14.4%	5.8µM*
CN(C)C(CNC(=O)c1cc(Br)ccc1Cl)c1ccco1 (stereo not given)	-7.9%	1.0	2.5%	2.4%	·	·	·
CCCCCCCCN1C(=O)[C@H](CC(=O)NCCCOCCCC)C[C@@]2(C(=O)OCC)CCCC=C12	·	-0.8	3.1%	·	·	·	·
CCOc1nc(-c2ccccc2)ccc1-c1noc(-c2cccs2)n1	?	2.4	?	?	·	·	·
Cc1nc(N2CCN(C)CC2)c2c3c(sc2n1)CCCC3	-26.1%	0.0	-0.1%	?	·	·	·
Cc1ccc(NC(=O)C2=CC(c3cccs3)=NS(=O)(=O)N2C)cc1	?	-0.7	0.4%	?	·	·	·
Cc1nc(N)nc(N)c1-c1ccc(Cl)c(Cl)c1	-5.5%	0.0	3.6%	?	2.1%	-11.9%	1.16µM*
O=C(Nc1cccc(S(=O)(=O)C(F)F)c1)c1ccc(S(=O)(=O)N2CCCC2)cc1	?	-0.1	0.1%	5.8µM*	1.7%	-7.3%	?
CCOc1c2ccc(C(=O)NCc3cc(C(F)(F)F)cc(C(F)(F)F)c3)cc2nn1CCOC	-5.9%	-0.3	-0.1%	?	·	·	·
CC(=O)OCC(=O)C1(O)CCC2C3CCC4=CC(=O)CCC4(C)C3C(O)CC21C (stereo not given)	-1.0%	-0.8	-0.5%	0.146µM*	3.0%	-6.7%	0.184µM*
CC(=O)O[C@]1(C(C)=O)CCC2C3C=C(C)C4=CC(=O)CC[C@]4(C)C3CC[C@@]21C (stereo not given in full)	-6.7%	3.1	0.4%	0.259µM*	-11.1%	-8.3%	1.16µM*
Cc1cccc(NC(=O)C(=O)NCC(c2cccnc2)N2CCN(Cc3ccccc3)CC2)c1 (stereo not given)	-0.5%	·	0.1%	-8.0%	·	·	·
CCCCCCCn1c2c(c(=N)c3ccccc31)CCC2	?	-2.8	0.4%	2.31µM*	2.7%	?	1.46µM*
CCOC(=O)c1cnc2ccc(OCC)cc2c1NCCc1ccc(OC)c(OC)c1	-17.2%	·	-2.0%	3.66µM*	-15.7%	?	13µM*
CC12CCC(=O)C=C1CCC1C2C(O)CC2(C)C1CCC2(O)C(=O)CO (stereo not given)	-8.5%	-0.1	-0.1%	0.116µM*	-0.6%	-5.2%	0.092µM*
CC(/C=N\NC(=O)Cn1c(C)nc2ccccc21)=C\c1ccccc1	-18.9%	0.4	13.5%	8.2µM*	-2.2%	-17.9%	7.31µM*
C[C@]12CCC(=O)C=C1CC[C@@H]1[C@@H]2[C@@H](O)C[C@@]2(C)[C@H]1CC[C@]2(O)C(=O)CO	0.6%	-0.7	0.6%	0.0291µM*	3.2%	?	0.291µM*
Cc1ccc(-n2nc3c(=O)n(C(C)C(=O)NCc4ccc(OC(C)C)cc4)nc(C)c3c2C)cc1 (stereo not given)	-3.7%	·	-1.5%	1.84µM*	1.5%	-11.3%	8.2µM*
SMILES	A549 tox-1	IL2 activator	Nrf2 activator	Nrf2 inh	FLuc counter 3	A549 tox-2	Nrf2 ARE inh
COc1ccc(OC)c(-c2noc(N3CCN(c4ccc(C(C)=O)cc4)CC3)n2)c1	1.2%	·	9.6%	-18.8%	·	·	·
CC(C)(C)c1ccc(C(=O)Nc2cc(-c3ccccc3)nn2-c2ccccc2)cc1	-7.5%	·	-1.0%	·	·	·	·
CCOC(=O)OCC(=O)C1(O)CCC2C3CCC4=CC(=O)CCC4(C)C3C(O)CC21C (stereo not given)	-6.3%	-5.7	3.6%	0.206µM*	1.4%	3.7%	·
COc1cccc(CN(C)C(=O)c2cccc(S(=O)(=O)NCc3ccccc3)c2)c1OC	-10.9%	-1.0	2.2%	7.31µM*	0.0%	-3.0%	-2.7%
O=C(NC1CCN(Cc2ccccc2)CC1)c1ccc2c(c1)[nH]c(=O)n2Cc1ccc(F)cc1	?	0.5	6.9%	4.61µM*	0.5%	-15.5%	9.2µM*
O=C(Nc1ccn(Cc2c(F)c(F)cc(F)c2F)n1)c1cccc(Cn2cc([N+](=O)[O-])cn2)c1	3.6%	-0.6	0.4%	·	·	·	·
O=C(NCc1cccs1)c1ccc2ccccc2n1	-5.0%	0.8	2.1%	?	·	·	·
CS(=O)(=O)N1CCN(c2ccnc3cc(Cl)ccc23)CC1	4.6%	-1.1	2.4%	-14.7%	·	·	·
O=C(Nc1ccc(S(=O)(=O)N2CCCC2)cc1)c1ccc(CN2CCOCC2)cc1	-13.5%	-0.2	4.8%	4.11µM*	-1.9%	-7.8%	8.2µM*
COc1cc(NC(=O)c2cccc(COCC(F)(F)C(F)F)c2)cc(OC)c1OC	1.6%	0.5	-0.3%[9.22 µM]	9.2µM*	-7.2%	-0.2%	-11.5%
COc1cc(OC)c(/C=C/c2ccc3ccccc3[n+]2C)c(OC)c1	·	·	·	·	0.5%	?	1.64µM*
COc1cccc(C(=O)Nc2cc(-c3ccccc3)no2)c1	11.7%	·	17.2%	?	·	·	·
CC(=O)c1cn(CC(=O)Nc2cccc(C)c2C)c2ccccc12	-4.6%	-2.0	3.1%	5.17µM*	2.7%	-3.8%	?
O=c1c2c(nc3c(-c4ccc(Cl)cc4)c[nH]n13)CCCC2	-11.9%	0.3	-1.1%	7.94µM*	-15.9%	-16.2%	6.51µM*
